For 37 compounds, growth inhibition results are on record in PubChem BioAssay (NCI).

About 79,000 compounds went through this panel and 15% of them were active in at least one assay; those are over-represented in the sample as a whole. A number with no mark means an inactive call. Activity calls are given as the source filed them. Rule as the data show it: active = growth inhibition above about 70%; inactive = the rest.

Experiment [1] can be described thus: NCI Yeast Anticancer Drug Screen. Data for the rad50 strain (AID 155).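 Also: 0% = growth of vehicle-only cultures of the same strain.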 To be noted: S. cerevisiae rad50 strain growth inhibition; at 50.0 µM; stronger effect = higher value. Put shortly:
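Genetically altered yeast (DNA repair pathway); compound treatment; growth inhibition vs vehicle ctrl.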

Experiment [2] in a line: NCI Yeast Anticancer Drug Screen. Data for the mec2-1 strain (AID 157). To be noted: S. cerevisiae mec2-1 strain, at 50.0 µM, stronger effect = higher value. Put shortly: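 Compounds were applied to mec2-1 yeast cells. Their growth was then compared with that of vehicle-treated cultures to give growth inhibition.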
Experiment [3] in a line: NCI Yeast Anticancer Drug Screen. Data for the sgs1 mgt1 strain (AID 161).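 Also: 0% = growth of cultures given vehicle only.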 Particulars: S. cerevisiae sgs1 mgt1 strain, at 50.0 µM, stronger effect = higher value. Put shortly: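 This yeast growth screen uses a strain with defined DNA-repair lesions; compound-treated growth is compared with vehicle-treated growth.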
A short description of experiment [4]: NCI Yeast Anticancer Drug Screen. Data for the cln2 rad14 strain (AID 165).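 Also: 0% = growth equal to vehicle treated cultures.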 To be noted: S. cerevisiae cln2 rad14 strain, at 50.0 µM, stronger effect = higher value. In short, it runs like this: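 Strain: cln2 rad14 yeast, altered in cell cycle control and DNA damage repair. Read-out: growth inhibition vs vehicle.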
Experiment [5] can be described thus: NCI Yeast Anticancer Drug Screen. Data for the bub3 strain (AID 167). Particulars: S. cerevisiae bub3 mutant strain, at 50.0 µM, stronger effect = higher value. In short, it runs like this: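 Yeast carrying a defined mutation is treated with each compound, and growth is compared with that of vehicle-exposed cells to give inhibition.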
The nature of experiment [6]: NCI Yeast Anticancer Drug Screen. Data for the mlh1 rad18 strain (AID 175). Particulars: S. cerevisiae mlh1 rad18 strain growth inhibition; at 50.0 µM; stronger effect = higher value. Put shortly: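 A repair-deficient yeast strain is exposed to test compound, and growth is scored relative to vehicle-treated controls.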

Take `COC1=CC(=O)C(C(C)=O)=C(C2(C)C(=O)CCCC2=O)C1=O`: the growth inhibition in experiment [1] is -12.3%; in experiment [2], 0.5%; in experiment [3], -0.6%; in experiment [4], 6.25%; in experiment [5], 5.15%; in experiment [6] it was 7.25%.

On to `COc1ccccc1/C=C/c1nc2ccccc2o1`, for which the growth inhibition was 47.6% in experiment [1]; 19.7% in experiment [2]; 56.1% in experiment [3]; 13.6% in experiment [4]; 59.8% in experiment [5]; 53% in experiment [6].

In the case of `CC(=O)C1=C(C)N2C(=NC3=C(CCc4ccccc43)C2c2ccc(F)cc2)S1` (configuration not stated), the growth inhibition in experiment [1] was -5.6%; in experiment [2] it was -23.9%; in experiment [3], -15.4%; in experiment [4], 11.3%; in experiment [5], -21.8%; in experiment [6], -9.8%.

As for `Cc1ccc(S(=O)(=O)OCC2C(COS(=O)(=O)c3ccc(C)cc3)C3C=CC2C32CC2)cc1` (configuration not stated), the growth inhibition in experiment [1] is -5.5%; in experiment [2] it was -7.9%; in experiment [3], 27.9%; in experiment [4] it was 77.7% (active); in experiment [5], 91% (active); in experiment [6] it was 5.25%.

With `O=C(NNC(=O)c1ccc2ccccc2c1)c1ccc(F)cc1`, the growth inhibition in experiment [1] is 4.05%; in experiment [2], 0.9%; in experiment [3] it was 3.8%; in experiment [4] it was 3.05%; in experiment [5], 10.2%; in experiment [6], 10.2%.

As to `CN(C)CCN1C(=O)CC[C@@]2(C)C1=CC[C@@H]1[C@@H]2CC[C@@]2(C)[C@H]1CC[C@]2(C)O`, the growth inhibition in experiment [1] is -21.7%; in experiment [2] it was -12.8%; in experiment [3], -18.6%; in experiment [4], -11.1%; in experiment [5], -0.1%; in experiment [6] it was -9.15%.

Take `CCCCCOS(=O)(=O)O`: the growth inhibition in experiment [1] was -0.3%; in experiment [2] it was 4.3%; in experiment [3], -0.6%; in experiment [4], -11%; in experiment [5], -0.25%; in experiment [6], 5.3%.

For the compound `CCCCN(CCCC)CCCNC(=S)Nc1ccccc1`, the growth inhibition in experiment [1] was -3.25%; in experiment [2] it was 24.2%; in experiment [3], 38.1%; in experiment [4], -7.25%; in experiment [5] it was 3.25%; in experiment [6], 36.4%.

Consider `O=C(O)c1cnc(Cl)c(Br)c1`, for which the growth inhibition in experiment [1] is -12.1%; in experiment [2], -3.35%; in experiment [3], 6.7%; in experiment [4], -17.9%; in experiment [5], -27.1%; in experiment [6] it was 2.5%.

For `CCOC(=O)c1ccc(NCc2ccc3nc(OC)c(OC)nc3c2)cc1`, the growth inhibition in experiment [1] was -5.7%; in experiment [2], -20.5%; in experiment [3] it was -13.7%; in experiment [4], 14.9%; in experiment [5], 6.85%; in experiment [6] it was -19.4%.

Consider `N#Cc1c(C#N)c(-c2cccc([N+](=O)[O-])c2)n(-c2ccccc2)c1N`, for which the growth inhibition in experiment [1] is 15.9%; in experiment [2], 15.5%; in experiment [3], -35.6%; in experiment [4], 2.15%; in experiment [5], -16.6%; in experiment [6], -16.5%.

Regarding `O=C(CCCC(=O)N/N=C/c1ccc(Cl)cc1)N/N=C\c1ccc(Cl)cc1`, the growth inhibition in experiment [1] was -27.4%; in experiment [2] it was -9.9%; in experiment [3], -9.9%; in experiment [4], -11.6%; in experiment [5], -1.65%; in experiment [6] it was -16.9%.

In the case of `Cc1cc(OCCCC(=O)O)ccc1Cl`, the growth inhibition is 51.8% in experiment [1]; 30.7% in experiment [2]; 54.1% in experiment [3]; 34.9% in experiment [4]; 49.1% in experiment [5]; 52.1% in experiment [6].

For `COc1ccc(C2C(C#N)=C(N)NC(=O)C2C(N)=O)cc1` (configuration not stated), the growth inhibition in experiment [1] is -12.6%; in experiment [2] it was -11.8%; in experiment [3], -16.8%; in experiment [4], -0.1%; in experiment [5], -4.05%; in experiment [6] it was -19.4%.

Consider `CCCCCCN1CCc2c(C)c(C#N)c3nc4ccccc4n3c21`, for which the growth inhibition in experiment [1] is -8.45%; in experiment [2] it was -8.05%; in experiment [3], -0.95%; in experiment [4], 10.9%; in experiment [5] it was 19.1%; in experiment [6], 21.8%.

Take `CC(=O)[CH-]C(=O)c1ccccc1.CC(=O)[CH-]C(=O)c1ccccc1.CC[C@H](CCC(C)[C@H]1CCC2[C@@H]3CC=C4C[C@@H]([O-])CC[C@]4(C)C3CC[C@@]21C)C(C)C.CC[C@H](CCC(C)[C@H]1CCC2[C@@H]3CC=C4C[C@@H]([O-])CC[C@]4(C)C3CC[C@@]21C)C(C)C.Cl.[Ti+4]` (some centres not stated): the growth inhibition is 19% in experiment [1]; 3.9% in experiment [2]; 23.2% in experiment [3]; -11.2% in experiment [4]; 27.1% in experiment [5]; 5.05% in experiment [6].

With `Oc1ccc(Br)cc1CNC1CCCCC1`, the growth inhibition is 58.5% in experiment [1]; 31.8% in experiment [2]; 61.1% in experiment [3]; -9.9% in experiment [4]; 27.1% in experiment [5]; 24.1% in experiment [6].

For the compound `CC1CS(=O)(=O)O1` (configuration not stated), the growth inhibition in experiment [1] was -4.45%; in experiment [2] it was -6.75%; in experiment [3], -18.6%; in experiment [4] it was 9.5%; in experiment [5], 10.3%; in experiment [6], 6.8%.

In the case of `N=C(N)SCCCN`, the growth inhibition in experiment [1] was -1.7%; in experiment [2], -14.7%; in experiment [3] it was -3.6%; in experiment [4] it was 2.95%; in experiment [5] it was -36%; in experiment [6], 29.1%.

Take `CCN(CC)c1ccc(NC(=O)CCl)cc1`: the growth inhibition in experiment [1] was -3.95%; in experiment [2], -12.5%; in experiment [3], -13%; in experiment [4], 1.45%; in experiment [5] it was -15.8%; in experiment [6], 8.2%.

`OCc1c(CO)c2cccn2c2c1cnn2-c1ccccc1`: the growth inhibition was 11.3% in experiment [1]; 1.45% in experiment [2]; 23.9% in experiment [3]; -64.9% in experiment [4]; -8.2% in experiment [5]; 11.2% in experiment [6].

`O=C(OCC1OC(C2N(c3ccccc3)CCN2c2ccccc2)C(OC(=O)c2ccccc2)C1OC(=O)c1ccccc1)c1ccccc1` (configuration not stated): the growth inhibition in experiment [1] was 0.85%; in experiment [2], 6.5%; in experiment [3] it was -26.4%; in experiment [4], -7.45%; in experiment [5], -11.9%; in experiment [6] it was 9.7%.

Regarding `N#CCCc1nc(N)nc(N)n1`, the growth inhibition in experiment [1] is -19.7%; in experiment [2] it was -3.7%; in experiment [3], -26.9%; in experiment [4], -60.3%; in experiment [5], -17.7%; in experiment [6], 5.85%.

`Cc1ccc(NC(=O)COc2ccccc2)c(C)c1`: the growth inhibition is 4.35% in experiment [1]; 19.9% in experiment [2]; 15.9% in experiment [3]; -4.25% in experiment [4]; 28.3% in experiment [5]; 28.4% in experiment [6].

As to `CN1CCN(C2CCCc3ccccc3C2=O)CC1` (configuration not stated), the growth inhibition in experiment [1] was 21.9%; in experiment [2], -10.6%; in experiment [3], 4.75%; in experiment [4] it was -36%; in experiment [5], -15.5%; in experiment [6] it was 13.4%.

In the case of `O=C(OCc1ccccc1)N(Cc1ccccc1)S(=O)(=O)c1ccccc1`, the growth inhibition in experiment [1] is 26.1%; in experiment [2], 34.8%; in experiment [3] it was 14.9%; in experiment [4], 5.5%; in experiment [5], 13.6%; in experiment [6], 0.4%.

Regarding `COc1ccc(C(O)c2ccc(C)cc2)cc1` (configuration not stated), the growth inhibition in experiment [1] was -14.1%; in experiment [2], -4.2%; in experiment [3], -43%; in experiment [4] it was -27.6%; in experiment [5], -27.4%; in experiment [6], -17.3%.

Regarding `N#CCCOCCN1CCN(c2cccc(Cl)c2)CC1`, the growth inhibition in experiment [1] is 9.85%; in experiment [2], -7.8%; in experiment [3], 12%; in experiment [4] it was -2.6%; in experiment [5], 51.6%; in experiment [6] it was 23.1%.

As to `O=C(Nc1ccc(Cc2ccc(NC(=O)Nc3nc4ccccc4s3)cc2)cc1)Nc1nc2ccccc2s1`, the growth inhibition in experiment [1] is -5.15%; in experiment [2], -17.4%; in experiment [3], -2.25%; in experiment [4], 19.2%; in experiment [5] it was 21.6%; in experiment [6], -4.5%.

With `CCOC(C)Oc1ccccc1` (configuration not stated), the growth inhibition in experiment [1] was 35.5%; in experiment [2], -8.6%; in experiment [3], 20.4%; in experiment [4], 15.4%; in experiment [5] it was -28.1%; in experiment [6], 16.4%.

`O=C(O)c1ccc(O)cc1`: the growth inhibition is 14.3% in experiment [1]; 44.7% in experiment [2]; -0.9% in experiment [3]; 2.45% in experiment [4]; 1.7% in experiment [5]; 21.9% in experiment [6].

Turning to `C=CC1CC[N-]CC1.[Cl][Cu][Cl]`, the growth inhibition in experiment [1] is 6.4%; in experiment [2] it was -1.9%; in experiment [3], 2.75%; in experiment [4], -7.6%; in experiment [5] it was -14.6%; in experiment [6] it was 6.35%.

Consider `Cc1c(N=Nc2cccc(Cl)c2)c(-c2ccccc2)nn1C(N)=S`, for which the growth inhibition in experiment [1] was 80.3% (active); in experiment [2] it was 45%; in experiment [3] it was 96.8% (active); in experiment [4], 12.4%; in experiment [5], 91.5% (active); in experiment [6] it was 92.5% (active).

As to `CCOC(=O)c1ccc(OC(=O)Nc2ccccc2)cc1`, the growth inhibition is -2.2% in experiment [1]; 6% in experiment [2]; 1.15% in experiment [3]; -12.4% in experiment [4]; -2.8% in experiment [5]; -28.1% in experiment [6].

`Cn1c(=O)c2[nH]c(Br)nc2n(C)c1=O`: the growth inhibition is -12% in experiment [1]; -13.4% in experiment [2]; 5.4% in experiment [3]; -4.25% in experiment [4]; 13.3% in experiment [5]; -12.2% in experiment [6].

As to `CC(=O)c1cccc(C(C)=O)c1N=Cc1ccc(Cl)cc1`, the growth inhibition in experiment [1] was -30.3%; in experiment [2], -27.9%; in experiment [3], -26.4%; in experiment [4], -11.8%; in experiment [5], -18.1%; in experiment [6], -18.9%.

On to `c1ccc(CN2CCc3ncnc(Nc4ccccc4)c3C2)cc1`, for which the growth inhibition was -13.4% in experiment [1]; 1.25% in experiment [2]; 5.5% in experiment [3]; -16.8% in experiment [4]; 4.75% in experiment [5]; -5.05% in experiment [6].
